Source: PubChem BioAssay (NCATS)
Inconclusive results are not listed. Entries that show only a call come without a potency. Activity calls are given as the source filed them. The call rests on the fitted dose curve; in most records, active means well fitted inhibition curve with a large enough effect; inconclusive means small, poorly fitted or top-dose-only effect; inactive means no such curve, though single readings can be large or run the other way.

Target: Rap guanine nucleotide exchange factor 4 (Homo sapiens) (UniProt Q8WZA2)
Sequence (Q8WZA2 whole entry, looked up): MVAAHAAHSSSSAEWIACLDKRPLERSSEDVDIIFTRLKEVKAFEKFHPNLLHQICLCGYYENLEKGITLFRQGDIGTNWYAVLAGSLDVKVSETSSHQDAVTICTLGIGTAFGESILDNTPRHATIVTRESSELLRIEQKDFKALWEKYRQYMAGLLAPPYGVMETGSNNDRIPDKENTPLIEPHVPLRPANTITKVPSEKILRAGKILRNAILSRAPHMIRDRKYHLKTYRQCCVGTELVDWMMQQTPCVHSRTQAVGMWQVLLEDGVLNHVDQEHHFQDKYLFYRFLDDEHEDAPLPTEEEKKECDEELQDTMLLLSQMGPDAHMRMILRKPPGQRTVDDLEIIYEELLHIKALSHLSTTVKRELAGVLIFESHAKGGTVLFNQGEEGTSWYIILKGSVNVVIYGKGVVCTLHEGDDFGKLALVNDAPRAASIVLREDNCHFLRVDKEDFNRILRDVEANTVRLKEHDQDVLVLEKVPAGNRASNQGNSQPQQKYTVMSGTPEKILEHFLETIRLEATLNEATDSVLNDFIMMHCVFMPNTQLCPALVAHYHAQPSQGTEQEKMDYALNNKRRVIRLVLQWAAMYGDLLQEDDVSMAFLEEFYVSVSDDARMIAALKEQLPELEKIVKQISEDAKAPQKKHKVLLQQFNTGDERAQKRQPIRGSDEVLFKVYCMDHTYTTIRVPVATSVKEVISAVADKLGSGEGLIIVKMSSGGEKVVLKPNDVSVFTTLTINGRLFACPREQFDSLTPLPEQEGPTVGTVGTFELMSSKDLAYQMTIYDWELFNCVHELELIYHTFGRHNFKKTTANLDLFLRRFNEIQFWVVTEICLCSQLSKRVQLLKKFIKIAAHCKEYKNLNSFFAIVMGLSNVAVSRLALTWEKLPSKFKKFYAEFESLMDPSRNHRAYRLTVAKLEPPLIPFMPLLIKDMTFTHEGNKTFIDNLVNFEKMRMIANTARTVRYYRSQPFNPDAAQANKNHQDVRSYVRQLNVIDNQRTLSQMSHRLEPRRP
Test: Confirmatory qHTS for antagonist of cAMP-regulated guanine nucleotide exchange factor 4 (EPAC2) (AID 1645885); further: nearly all actives have a fitted effect of over 25% in size
Details: EPAC2 Rap1B-BODIPY-GDP exchange fluorescence, biochemical; series mostly up to 12.7 µM
Potency means the concentration at half of the fitted maximal effect.

Row | SMILES | Potency | outcome
1 | Cc1ccc(O)c(N=Cc2cc(Cc3ccccc3)cc([N+](=O)[O-])c2O)c1 | 47.8 µM (active) | 
2 | CCc1ccc(NC(=O)CSc2nnc(Cc3cccn3C)n2-c2ccc(OC)cc2)cc1 | inactive | 
3 | CN(c1ccc(C(=O)NCc2ccc3c(c2)OCO3)cc1)S(=O)(=O)c1ccccc1 | inactive | 
4 | CS(=O)(=O)Nc1ccc(C2=NN(C(=O)c3cccc(F)c3)C(c3cccs3)C2)cc1 (stereo not given) | inactive | 
5 | O=[N+]([O-])c1cc(-c2ccccc2)cc([N+](=O)[O-])c1O | 42.6 µM (active) | 
6 | O=C1CNC(=O)c2c(nc3n2CCC3)N1 | inactive | 
7 | COc1cc(/C=N/NC(=O)c2ccccn2)ccc1OC(=O)c1ccc(Br)cc1 | inactive | 
8 | COc1ccc(NC(=O)C2=NN(c3ccccc3)C(=O)CC2)cn1 | inactive | 
9 | O=[N+]([O-])c1cc2ccccc2c(O)c1O | inactive | 
10 | CCc1nc2ccc(C(=O)N(C)Cc3ccccc3)cn2c1N(CC)Cc1cccc(Br)c1 | inactive | 
11 | Cc1ccc(S(=O)(=O)N2[C@@H](c3ccc(Br)cc3)C(C(=O)O)=CC[C@H]2c2ccc(C(C)C)cc2)cc1 | inactive | 
12 | COc1ccc(C(C(=O)c2ccccc2)c2ccccc2)cc1 (stereo not given) | inactive | 
13 | COc1ccc(C2=Cc3ccccc3C(CC(=O)C3CC3)N2c2ccc(C#CCCO)cc2)cc1 (stereo not given) | inactive | 
14 | CC(=O)N1CCc2nc3sc(C(=O)Nc4ccc(Cl)cc4F)c(N)c3c(C(F)(F)F)c2C1 |  | inactive [at 12.7 µM]
15 | CCN(CC(=O)Nc1ccccc1C(F)(F)F)C(=O)c1cc2c(s1)CCCCC2 | inactive | 
16 | Cc1ccc2c(c1)C(c1ccccc1)CC(=O)O2 (stereo not given) | 37.9 µM (active) | 
17 | O=C1NC(=Nc2ccccc2Cl)S/C1=C\c1cc([N+](=O)[O-])ccc1O | 26.9 µM (active) | 
18 | Cc1ccc(S(=O)(=O)N2CCC(C(=O)Nc3ccccc3N3CCCCC3)CC2)cc1C | inactive | 
19 | COC(=O)c1[nH]c2cc(C)ccc2c1NC(=O)CN1CCCc2ccccc21 | inactive | 
20 | CC1=NOC(=O)/C1=C\c1ccc(-c2cc(Cl)ccc2Cl)o1 | 75.7 µM (active) | 

Row | SMILES | Potency | outcome
21 | Cc1c(Cl)ccc2c(C(=O)O)cc(-c3ccccc3)nc12 | inactive | 
22 | CCOC(=O)c1c(C)nc2sc(C(N)=O)c(N)c2c1-c1ccccc1 | inactive | 
23 | CCN(CCNC(=O)C1CCN(S(=O)(=O)c2cccc3cccnc23)CC1)c1ccccc1 | inactive | 
24 | OC[C@H]1O[C@H](OCCc2ccc(O)cc2)[C@H](O)[C@@H](O)[C@@H]1O | inactive | 
25 | COc1ccc2cc(-c3cn4c(n3)sc3cc(F)ccc34)c(=O)oc2c1 | inactive | 
26 | O=c1oc(-c2ccccc2NS(=O)(=O)c2ccccc2)nc2ccccc12 | inactive | 
27 | CCOC(=O)N1CCN(C(=O)CSc2nnc(Cc3ccccc3)o2)CC1 | inactive | 
28 | Cc1cc(C)cc(NC(=O)N2CCC(CN3CCc4ccccc4C3)CC2)c1 | inactive | 
29 | CC1CN(S(=O)(=O)c2cccc(C(=O)Nc3ccccc3N3CCOCC3)c2)CC(C)O1 (stereo not given) | inactive | 
30 | CCCCOc1ccccc1Cn1c(=O)oc2ccc(C)cc21 | inactive | 
31 | N#Cc1c(-c2ccccc2)nc(SCc2cccc(C(F)(F)F)c2)[nH]c1=O | 75.7 µM (active) | 
32 | CC(Sc1nncn1C)C(=O)Nc1nnc(C(C)C)s1 (stereo not given) | inactive | 
33 | O=C(c1cccc(-n2cccc2)c1)N1CCN(S(=O)(=O)c2ccccc2)CC1 | inactive | 
34 | COc1ccc2oc(C(=O)CCC(=O)O)c(N)c2c1 | inactive | 
35 | Cc1cccc(CC2C(=O)Nc3ccccc32)c1 (stereo not given) | inactive | 
36 | Cc1nnc(SCc2cccc3ccccc23)s1 | inactive | 
37 | O=C(CCc1ccc(O)c(O)c1)N/N=C/c1cc2c(cc1[N+](=O)[O-])OCO2 | inactive | 
38 | COc1ccc(N2CCN(C(=O)COC(=O)c3ccc(C)o3)CC2)cc1 | inactive | 
39 | CCCCCC(=O)Nc1ccc(C2C(=O)c3ccccc3C2=O)cc1 | inactive | 
40 | COc1cc(NS(=O)(=O)c2ccc(NC(=O)/C(=C/c3ccccc3Cl)NC(=O)c3ccccc3)cc2)nc(OC)n1 | inactive | 
